TGFb SMAD3 inh: TGF-b pathway inhibition | Potency, µM (series often up to 46.1 µM), usual class: inhibitors | hit rate 1.2% among 410,000 | AID 588855 | HepG2 CAGA-GFP TGF-b/SMAD3 reporter, GFP fluorescence, 18 h; TGF-beta stimulated, 500 pg/mL final; further: nearly all actives have a fitted effect of over 65% in size
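HEPG2 CAGA-GFP, 1000 cells/well; 2 h settle, 37 C; cpd via pin tool; TGF-b 500 pg/mL final; 18 h, 37 C; GFP imaging ex488/em500-530; %Activity normalised to -TGF-b and +DMSO controls; CRC fit, curve class.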
HepG2 tox: counter-screen for TGF-b inhibitors: cytotoxicity in HepG2 cells; HepG2 CAGA-GFP viability, ATP luminescence, 18 h; Potency, µM (top dose mostly 46.1 µM), actives largely listed as cytotoxic; hit rate 0.76% among 410,000; AID 588856
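HepG2 CAGA-GFP cells (1000/well, DMEM with 1% FBS) received compound, then TGF-beta at 500 pg/mL final, and were incubated 18 hours at 37 degrees C. Viability was read by CellTiter-Glo luminescence. Media-only wells were set as complete cell-killing and DMSO as no toxicity.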
IL-1B inflam inh: inhibitors of inflammasome signaling (IL-1 beta secretion); THP-1 LPS/ATP IL-1B secretion, AlphaLISA, 16 h; hits give low values; activity change, % at 57.5 µM; hit rate 4.7% among 360,000; in the data active means activity change below about -50%; inconclusive means mostly about -30% to -49%
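Secreted IL-1B measured by AlphaLISA bead assay after 16 h compound exposure of THP-1 cells; compounds (final up to 57.5 uM) added 1 h before LPS (250 ng/mL) and ATP (1.25 mM) stimulation; lower signal means less secretion.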
TDP1 cell CPT: growth inhibition of DT40 Tdp1-/-;hTDP1 cells with camptothecin (screen for TDP1 inhibitors); chicken DT40 Tdp1-/-;hTDP1 cells + 20 nM CPT, ATP luminescence, 48 h; Potency, µM (titrated, usually from 46.2 µM), usual class: inhibitors; hit rate 12% among 420,000; further: nearly all actives have a fitted effect of over 55% in size
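Chicken DT40 Tdp1-/- cells stably complemented with human TDP1 were seeded at 400 cells/well in medium containing 20 nM camptothecin, exposed to pin-transferred compounds, and grown at 37 °C for at least 48 hr. Viability was read as ATP luminescence.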
S-ASM inh: blocks human secretory acid sphingomyelinase; placental ASM, HMU-PC fluorogenic substrate, 60 min; Potency, µM (top dose mostly 57.5 µM), hits mostly inhibitors; hit rate 0.006% among 340,000; AID 504937
Target sequence (P17405 47-631 limits assumed): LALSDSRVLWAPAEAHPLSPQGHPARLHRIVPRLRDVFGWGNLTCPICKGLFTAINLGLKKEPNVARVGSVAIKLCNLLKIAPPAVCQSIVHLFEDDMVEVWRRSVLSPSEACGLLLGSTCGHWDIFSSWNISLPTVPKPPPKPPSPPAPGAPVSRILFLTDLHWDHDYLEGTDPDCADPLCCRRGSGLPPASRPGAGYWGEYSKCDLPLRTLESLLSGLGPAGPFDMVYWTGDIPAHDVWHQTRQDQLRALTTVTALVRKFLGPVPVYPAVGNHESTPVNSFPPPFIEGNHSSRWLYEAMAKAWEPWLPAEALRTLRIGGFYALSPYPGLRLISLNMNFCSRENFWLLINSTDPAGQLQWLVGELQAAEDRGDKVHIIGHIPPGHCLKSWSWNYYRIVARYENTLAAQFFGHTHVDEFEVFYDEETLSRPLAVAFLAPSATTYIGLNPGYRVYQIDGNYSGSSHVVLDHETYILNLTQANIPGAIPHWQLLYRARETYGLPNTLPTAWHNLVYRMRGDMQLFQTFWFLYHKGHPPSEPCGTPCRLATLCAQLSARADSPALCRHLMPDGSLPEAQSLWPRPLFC
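Fluorescence read-out (Ex 386 nm, Em 447 nm) after stopping the reaction at pH 10. Enzyme: ASM from human placenta; substrate HMU-PC0, 9 uM final; 60 min, 37 °C. Compound preincubation 10 min, ambient temperature.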
DT40 TDP1 no CPT: qHTS for Inhibitors of human tyrosyl-DNA phosphodiesterase 1 (TDP1): qHTS in cells in absence of CPT | DT40 Tdp1-/- hTDP1 cells, no CPT, ATP luminescence, 48 h | Potency, µM (highest dose often 46.2 µM), usual class: inhibitors | hit rate 15% among 420,000 | AID 686978, 2013; further: nearly all actives have a fitted effect of over 55% in size
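Growth kinetics read by CellTiter-Glo luminescence after ≥48 hr at 37 °C. Cells: DT40 Tdp1-/- stably carrying human TDP1, 400 per well, compound exposure in the absence of CPT (DMSO vehicle).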
Hits are given with their value; i = inactive; ? = inconclusive; nt = no result shown; [ ] = dose if it differs, or a comment. Sampled rows, rich in hits. Any-hit rate of the full collection: about 19%. Unless noted, the call rests on the fitted dose curve; in most records, active means well fitted curve in the direction sought with a large enough effect; inconclusive means small, poorly fitted or top-dose-only effect, or another doubt; inactive means no such curve, though single readings can be large; an effect the other way counts as inactive or inconclusive.

SMILES	TGFb SMAD3 inh	HepG2 tox	IL-1B inflam inh	TDP1 cell CPT	S-ASM inh	DT40 TDP1 no CPT
CN(C)C(=O)c1cccc(-c2cnc3c(NC=O)cc(-c4ccc(N(C)C)cc4)cn23)c1	i	i	i	18µM	nt	?
COc1cc(OC)cc(-c2nnc(SCC(=O)c3ccc([N+](=O)[O-])cc3)o2)c1	i	i	nt	nt	nt	nt
Cc1ccc2nc(N3CCN(CCO)CC3)nc(-c3ccccc3)c2c1	i	i	?	?	i	?
COc1ccc(S(=O)(=O)N2CCCCC2)cc1NC(=O)Cc1c[nH]c2ccccc12	i	i	i	?	i	14.6µM
COc1ccc(Br)c(C(=O)NNC(=O)c2ccc(NS(=O)(=O)c3cccs3)cc2)c1	i	i	i	i	i	i
O=C(c1ccco1)N1CCCC(c2nc3c(nnn3Cc3ccc(F)cc3)c(=O)[nH]2)C1 (stereo unspecified)	i	i	i	i	i	i
Cc1nc(N2CCN(C(=O)c3ccco3)CC2)c(C#N)c2c1CCCC2	?	i	-84	i	i	?
O=C(O)/C=C/c1ccc2ccccc2n1	i	i	-71	?	i	i
CC(C)CN(C(=O)COc1ccc(C(C)(C)C)cc1)C1CCS(=O)(=O)C1 (stereo unspecified)	i	i	i	i	i	23µM
Cn1c(Cc2cccc3ccccc23)nnc1SCc1ccc([N+](=O)[O-])cc1	i	i	i	i	i	?
Cc1ccc(S(=O)(=O)N2C[C@]3(O)C[C@@H]4C(=O)N(c5ccccc5)C(=O)[C@@H]4C[C@]3(OC(=O)NC3CCCC3)C2)cc1	i	i	i	?	nt	21µM
Cn1c(=O)c2c(-c3ccccc3)n(-c3cccc(Br)c3)cc2n(C)c1=O	?	i	i	9.2µM	nt	8.2µM
CCOc1ccc2nc(NC(=O)C(CCSC)NS(=O)(=O)c3cccs3)sc2c1 (stereo unspecified)	i	i	?	?	i	?
c1ccc(C(c2ccccc2)N2CCC3(CCNCC3)CC2)cc1	nt	nt	nt	5.8µM	nt	2.6µM
Cc1ccc2ccc(C(Nc3ccccc3)c3ccc(C(C)C)cc3)c(O)c2n1 (stereo unspecified)	nt	nt	i	14.6µM	nt	11.6µM
Cc1ccc2nc(-c3ccc(O)cc3)oc2c1	i	i	i	i	i	i
O=C1NN(c2ccccc2)C(=O)/C1=C\c1coc2ccc(O)cc2c1=O	?	i	i	16µM	i	21µM
Cc1nc2ccccc2c2oc(C(=O)NCC3COc4ccccc4O3)cc12 (stereo unspecified)	?	i	i	20.6µM	i	11.6µM
COc1ccccc1-c1ncn(Cc2cccc(-c3ccccc3)c2)c1-c1ccco1	nt	nt	?	25.9µM	nt	16.4µM
COc1ccc(N(CC(=O)NC2CC3CCC2C3)S(=O)(=O)c2ccccc2)cc1Cl (stereo unspecified)	i	i	i	?	i	?
COCCn1c(SCC(=O)NCCCN2CCCC2=O)nc2sc3c(c2c1=O)CCCC3	i	i	i	i	i	i
CCSc1nnc(SCC(=O)c2c(N)n(C)c(=O)n(C)c2=O)s1	i	i	i	?	i	23µM
Cc1ccc(-n2c(=O)c3c(C)c(C)sc3n(CC(=O)c3ccc(Cl)cc3)c2=O)cc1C	i	i	nt	i	nt	i
c1ccc(OCCNc2ccn3nc(-c4ccco4)cc3n2)cc1	i	i	i	?	nt	?
COC(=O)c1c(C(=O)OC)c(C)n(Cc2ccco2)c1C	i	i	i	i	i	i
CCN(C(=O)c1cc2c(=O)oc3ccc(C)cc3c2s1)c1cc(OC)ccc1OC	?	i	nt	?	nt	?

Bioassay records from PubChem.
